Laboratory results published in PubChem BioAssay (NCI).
Values joined by “and” are separate entries in the source; they are usually repeats but may differ in a detail not shown here. Equal values may be shown once. Compounds without any hit were thinned out: in the full panel of roughly 83,000, 20% have a hit.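 Interpretation: 100, growth as untreated; towards 0, rising growth inhibition; 0, no net growth; 0 to -100, cell death. Compounds scoring below 10 were considered active.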 A number with no mark means an inactive call. Active and inactive are the calls of the source.

Test system: MDA-MB-468 breast
Assay: NCI-60 one-dose screen, 48 h (100 = growth as untreated, 0 = no growth, -100 = all killed)
Details: 10 µM unless noted

| Compound | growth |
| --- | --- |
| CCOP(=O)(OCC)OC[C@]12CCC(C)(C)C[C@H]1C1=CC[C@@H]3[C@@]4(C)CC[C@H](OP(=O)(OCC)OCC)C(C)(C)[C@@H]4CC[C@@]3(C)[C@]1(C)CC2 | 40.9% |
| O=C1c2cc3c(cc2-c2c1c1ccc(Cl)cc1c(=O)n2CCCn1ccnc1)OCO3 | -47.9% (active) |
| CCOC(=O)Nc1cccc(-n2cnc3cc(-c4ccc(O)cc4)ccc32)c1 | 20.4% |
| CCCCCCNC(=O)Oc1ccc(/C(=C(/C)c2ccc(Cl)cc2)c2ccc(OCCN3CCCC3)cc2)cc1 | 62.6% |
| CN1C(=O)N(C)C2Nn3c(s/c(=C\c4ccc(Cl)cc4Cl)c3=O)=NC21 (stereo not drawn) | 59% |
| COC(=O)CNC(=O)c1cccc(-c2cc(=O)c3c(OC)c(OC)c(OC)cc3o2)c1 | 89.8% |
| CCCCCCCCCCCCCCCC[N+]1(C)CCOCC1 | -50.9% (active) |
| COc1ccc(CCOc2cc3c(cc2OC)CCN(C(=O)NCc2cocn2)C3c2ccc(C)cc2C)cc1 (stereo not drawn) | 3.86% (active) |
| O=C1NC(=O)c2c(CCCSc3nc4ccccc4c(=O)n3CCc3ccccc3)cccc21 | 112% |
| NC(CCl)=NCC12CC3CC(CC(C3)C1)C2 | -31.3% (active) |
| COc1cc(/C=N/NC(=O)c2ccccc2Nc2cccc(C(F)(F)F)c2)cc(OC)c1OC | -20.8% (active) |
| N=C(N)c1ccc(-c2ccc(-c3ccc(Cl)cc3Cl)s2)cc1F | -63.5% (active) |
| Nc1ccccc1NC(=O)c1ccc(CN2CCC/C(=C\c3ccccn3)C2=O)cc1 | -6.37% (active) |
| C#C[C@]1(O)CC[C@H]2[C@@H]3CC=C4c5sc(Nc6cc(C)cc(C)c6)nc5CC[C@]4(C)[C@H]3CC[C@@]21C | -11.3% (active) |
| O=[N+]([O-])c1cccc(C2CC(c3ccccc3)=Nc3ccccc3S2)c1 (stereo not drawn) | 86.4% |
| O=C1OC(=O)C2C3CC(c4ccccc43)C12 (stereo not drawn) | 121% |
| CCN(C)c1ccccc1 | 113% |
| CCN(C(=O)N1CCN(c2cc3c(cc2F)c(=O)c(C(=O)O)cn3C2CC2)CC1)c1nc(-c2ccc(C)cc2)cs1 | -0.725% (active) |
| COc1ccc(C2C3=C(COC3=O)N(CCO)c3cc4c(cc32)OCCO4)cc1 (stereo not drawn) | 32.9% |

| Compound | growth |
| --- | --- |
| COc1cc(OC)c(S(=O)(=O)NNC(=O)c2ccncc2)cc1C(=O)/C=C/c1ccc(C)cc1 | 38.3% |
| CS(=O)c1nccc(-c2c(-c3ccc(F)c(OCCc4ccccc4)c3)nc3sccn23)n1 (stereo not drawn) | -39.4% (active) |
| Cc1nn(-c2ccccc2)c2nc(Cl)c(C=O)c(-c3ccccc3)c12 | 94.7% |
| CCc1[nH]nc(-c2ccc(OC)cc2)c1-c1ccccc1OCCN(CC)CC | 87.8% |
| Cc1ccccc1NC(=O)Cn1cc(CN2CCN(c3ccnc4cc(Cl)ccc34)CC2)nn1 | 93% |
| COc1cc(/C=C2\CN(C(=O)CCN3CCC(=NO)CC3)C/C(=C\c3cc(OC)c(OC)c(OC)c3)C2=O)cc(OC)c1OC | -41.2% (active) |
| CCOC(=O)CC1CSC(c2cccc(Cl)c2)=N1 (stereo not drawn) | 108% |
| COc1ccc(-c2nc(-c3nc4ccc(OC)cc4[nH]3)c3ccccn23)cc1 | 72.2% |
| CC(C)Cn1cnc2c(=O)[nH]c(N)nc21 | 91.6% |
| Brc1ccccc1/C=N/Nc1nc(N/N=C/c2ccccc2Br)nc(N2CCOCC2)n1 | 90.3% |
| CCCCN(CCCC)c1ccc(C(=O)O)cc1 | 101% |
| COc1ccc(-n2nc(C)c3c(Nc4ccc(NC(=O)Nc5c(Cl)cccc5Cl)cc4)ncnc32)cc1 | 27.9% |
| CC(C)(C)OC(=O)N1CCC(O)[C@@H](O[Si](c2ccccc2)(c2ccccc2)C(C)(C)C)[C@H]1/C=C/c1ccccc1 (stereo partly drawn) | 15.2% |
| Cc1ccc(NS(=O)(=O)c2ccc(C)cc2)cc1 | 94.4% and 87.3% |
| CCCCNC(=O)Oc1ccc2c(=O)c3sc4c(=O)c5ccccc5c(=O)c4c3c(=O)c2c1 | -48.3% (active) |
| CCCC(C(=O)OCC)C(C)OC(=O)OCC (stereo not drawn) | 101% |
| Cc1cc(Cl)nc(N(CCNc2ccnc3cc(Cl)ccc23)Cc2ccccn2)n1 | 3.86% (active) |
| Fc1cnc(NC2CC2)nc1-c1cnc2ccc(N3CCOCC3)cn12 | -29.6% (active) |
| COc1cc(OCc2cccc(-c3ccc(C(O)c4nccs4)cc3)c2C)cc(OC)c1CNCCNC(C)=O (stereo not drawn) | 92.1% |
